Screening results as filed in PubChem.
The list is not random: actives were taken first. Their share in the collection is about 3.6%.
Sfp PPTase inh: Sfp phosphopantetheinyl transferase inhibition. Q9F4F7. Biochemical Sfp PPTase activity, qHTS. Potency, µM, for inactives: largest response in the series, negative = inhibition, usual class: inhibitors. 310,000 compounds, 3.5% hits;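 also: the enzyme is Sfp with the accession as filed and its product quenches rhodamine fluorescence; 0% = enzyme reaction without inhibitor and -100% = no enzyme wells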
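Sfp 15 nM + cpd, 15 min RT; start w/ rhodamine-CoA 5 uM, BHQ-2-YbbR 12.5 uM (final); 50 mM Hepes pH 7.6, 10 mM MgCl2, 0.01% NP-40, 0.01% BSA; read 525/598 nm at 0 and 30 min.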
GCN5L2 inh: GCN5L2 (KAT2A) acetyltransferase inhibition | Potency, µM (doses to about 58.9 µM), for inactives: at the top dose activity change, negative = inhibition, hits mostly inhibitors | AID 504327 | Q92830 | 390,000 compounds, 0.21% hits | GCN5L2 HAT assay, ThioGlo1 CoA-SH fluorescence; also: % is scaled to controls: 0 for no effect and ±100 for the full control effect
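Titration-based screen in which CoA formation is detected via maleimide probe ThioGlo1 (50uM) turning fluorescent on thiol reaction; substrates H3(1-25) 75uM and acetyl-CoA 70uM, GCN5L2 20nM, 20 min incubation at room temperature.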
IMPase Li inh: cell-permeable IMPase inhibitors with lithium potentiation. 210,000 compounds, 0.35% hits. AID 1457. Potency, µM (doses to about 59.4 µM), inactives show top-dose activity, negative = IMPase inhibition, most hits filed as inhibitors. CHO-M1 cells, IP1 TR-FRET (IP-One), carbachol + lithium;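 also: IP1 builds up when IMPase is blocked and the TR-FRET signal falls; plate controls were basal vehicle for no effect and high inhibitor control for full effect; nearly all actives have a fitted effect of over 50% in size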
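Steps: plate 2000 CHO-M1 cells per well and culture 16–30 h; add compound and lithium; incubate 30 min, 37C; add d2-IP1 tracer and Eu cryptate anti-IP1 antibody in lysis buffer; read after 10 min at room temperature.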
Epigenetic reg: derepresses silenced GFP reporter in murine cells | murine LDR cells, GFP reporter derepression, 30 h | Potency, µM (doses to about 53.9 µM), for inactives: top-dose GFP activation, hits mostly activators | 280,000 compounds, 0.2% hits; also: % of control where 0% means no effect; nearly all actives have a fitted effect of over 60% in size
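Murine LDR cells bearing a silenced CMV-driven GFP reporter were exposed to compound for 30 h at 37 C. After PBS washes, GFP-positive cells (20-120 um objects) counted by laser-scanning microplate cytometry.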
JMJD2E inh: blocks human JMJD2E demethylase activity. B2RXH2. JMJD2E catalytic domain, FDH-coupled NADH fluorescence (FDH is formaldehyde dehydrogenase). Potency, µM (titrated, usually from 57.1 µM), for the others: at the top dose activity change, negative = inhibition, actives largely listed as inhibitors. 230,000 compounds, 1.6% hits; active = well fitted inhibition curve with a large enough effect, not every such curve was filed as active; inconclusive = small, poorly fitted or top-dose-only effect, or another doubt; inactive = no such curve, though single readings can be large or run the other way;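 also: 0% = wells with enzyme and -100% = buffer wells without enzyme; nearly all actives have a fitted effect of over 50% in size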
Target sequence (B2RXH2 1-337 limits assumed): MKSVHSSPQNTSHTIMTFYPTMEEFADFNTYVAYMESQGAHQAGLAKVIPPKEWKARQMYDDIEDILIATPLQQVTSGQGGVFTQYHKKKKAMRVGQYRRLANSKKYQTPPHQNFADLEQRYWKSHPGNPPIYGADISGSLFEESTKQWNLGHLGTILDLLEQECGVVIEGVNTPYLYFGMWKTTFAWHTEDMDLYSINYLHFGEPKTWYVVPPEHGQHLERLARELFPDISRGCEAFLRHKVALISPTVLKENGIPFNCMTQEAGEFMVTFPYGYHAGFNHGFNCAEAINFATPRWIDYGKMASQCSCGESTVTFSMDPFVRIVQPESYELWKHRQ
NPSR antag: antagonists of human neuropeptide S receptor cAMP signaling; Q6W5P4; CHO-NPSR cells, cAMP TR-FRET, antagonist mode; Potency, µM (doses to about 38.3 µM), inactives show top-dose activity change, negative = inhibition, hits mostly inhibitors; 220,000 compounds, 1% hits; AID 1461; also: % is scaled to controls: 0 for no effect and ±100 for the full control effect; nearly all actives have a fitted effect of over 50% in size
Target sequence (Q6W5P4 whole entry, looked up): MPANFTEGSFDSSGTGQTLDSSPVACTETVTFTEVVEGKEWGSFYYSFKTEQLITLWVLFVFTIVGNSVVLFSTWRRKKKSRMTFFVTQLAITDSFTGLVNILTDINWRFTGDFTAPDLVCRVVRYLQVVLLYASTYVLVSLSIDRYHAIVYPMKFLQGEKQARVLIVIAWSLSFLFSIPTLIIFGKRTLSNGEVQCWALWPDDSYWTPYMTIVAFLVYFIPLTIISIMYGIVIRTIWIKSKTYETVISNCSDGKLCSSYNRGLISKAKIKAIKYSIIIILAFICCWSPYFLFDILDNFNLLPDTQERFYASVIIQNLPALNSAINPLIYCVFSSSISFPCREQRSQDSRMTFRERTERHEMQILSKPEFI
Numbers without * were called inactive; ? = inconclusive; . = no result given; ! = not confirmed by another sample; [ ] = dose if it differs, or a comment. Unless noted, calls follow the shape of the dose curve; as a rule, active = well fitted curve in the direction sought with a large enough effect; inconclusive = small, poorly fitted or top-dose-only effect, or another doubt; inactive = no such curve, though single readings can be large; an effect the other way counts as inactive or inconclusive. Potency is read from the fitted curve at half-maximal effect.

SMILES | Sfp PPTase inh | GCN5L2 inh | IMPase Li inh | Epigenetic reg | JMJD2E inh | NPSR antag
O=c1oc2ccccc2cc1-c1nc(-c2ccccc2)no1 | 15.7% | -0.3% | 11.9%[38.3 µM] | 3.4% | ? | -19.4%[46.1 µM]
O=C(Nc1ccc(O)c2c(=O)cc(-c3ccccc3Cl)oc12)c1ccc(Cl)c(Cl)c1 | 79.4µM*! | -13.2% | . | 1.1% | -5.4% | -10.9%
O=C(c1ccc([N+](=O)[O-])cc1[N+](=O)[O-])n1cnc2ccccc21 | 79.4µM* | -0.9% | 0.4% | 6.7% | 0.7% | -0.9%
CCCCc1nc2ccn(CC(=O)N(C)C)c(=O)c2n1Cc1ccc(-c2ccccc2-c2nn[nH]n2)cc1 | 50.1µM* | -9.8% | 3.4% | 3.9% | . | .
Cn1c(=O)c2c(c3ccccc31)OC(=O)CC2c1cccc(F)c1 (stereo unspecified) | . | -4.3% | . | -0.2% | . | .
CC/C=C\CC[C@H](O)C1=CCCCC1=O | 1.2% | . | . | 1.1%[10.1 µM] | . | .
Oc1ccccc1C(Sc1nc2ccccc2s1)Sc1nc2ccccc2s1 | . | . | -6.5% | . | . | .
COc1ccc(-c2nc3cncnc3n(-c3ccccc3)c2=O)cc1 | -2.0% | -4.3% | 8.6% | . | . | .
N#Cc1c(NC(=O)/C=C/c2ccco2)sc2c1CCCC2 | ? | 44.8% | -2.8% | 2.1% | ? | 6.3%
S=c1[nH]nc(COc2ccccc2)n1/N=C/c1ccc(Br)cc1 | 63.1µM* | -25.3% | . | . | . | .
O=c1c2ccccc2nc2n1CCC2 | ? | -2.4% | -12.2%[38.3 µM] | -1.8% | 8.91µM* | -0.4%[46.1 µM]
O=C(COc1ncnc2c(Cl)cc(Cl)cc12)N1CCCCC1 | 25.8% | 3.4% | -7.3%[38.3 µM] | 1.1% | 7.5% | -4.0%[46.1 µM]
O=C1[C@H]2[C@H]3[C@H](O)[C@H](O)C/C(=N/OCc4ccccc4)[C@H]3CC[C@@H]2C(=O)N1C1CCCCC1 | 5.0% | . | . | 0.0%[10.1 µM] | . | .
NC(=O)Cn1c(=O)n(CCc2ccccc2)c(=O)c2c3c(sc21)CCCC3 | 2.6% | 0.3% | -4.0%[38.3 µM] | 2.1% | -2.7% | -5.7%[46.1 µM]
COCCCNC(=O)c1ccc2c3c(onc13)-c1ccccc1C2=O | 56.2µM* | 1.0% | . | -4.5% | ? | ?
O=C1C(=Cc2ccc(Br)o2)C(=O)c2ccccc21 | 56.2µM* | ? | 37.8% | ? | -12.9% | -15.8%
CC1(C)C2CC[C@]1(C)[C@@H](O)C2 | 12.8% | -12.8% | . | . | . | .
OC[C@H]1O[C@H](n2cnc3c(N[C@H]4CCC[C@@H]4O)ncnc32)[C@H](O)[C@@H]1O | . | -3.2% | . | . | . | .
COc1ccc(S(=O)(=O)Nc2cc3c(C(C)=O)c(C)oc3c3ccccc23)cc1 | 44.7µM* | -0.6% | 36.7%[38.3 µM] | 5.6% | 2.9% | 12.9%[46.1 µM]
Cc1cccc(OCC(=O)NC(=S)N2CCCc3ccccc32)c1 | 79.4µM* | -13.0% | -5.4%[38.3 µM] | -1.1% | -3.0% | -5.2%[46.1 µM]
COc1ccc(CCn2c(NN=C(C)C)nc3c2c(=O)[nH]c(=O)n3C)cc1 | 56.2µM* | -4.1% | . | 1.1% | ? | -2.9%
C[C@@H]1CC[C@]2(C(=O)O)CC[C@]3(C)C(=CCC4[C@@]5(C)C[C@@H](O)[C@H](O)[C@@](C)(CO)C5[C@H](O)C[C@]43C)C2[C@H]1C (stereo partly specified) | 13.9% | 6.9% | -7.6% | -0.8% | . | .
O=C1CSC(=S)N1N=C1CCCCCC1 | 17.8µM* | -19.1% | -9.9% | 0.0% | -1.8% | -7.8%[46.1 µM]
O=C(/C(N=Nc1cccc([N+](=O)[O-])c1)=C(/O)c1ccc(Br)cc1)C(F)(F)F | 12.3% | -10.6% | . | 0.3% | 5.6% | 6.31µM*
CCn1c(=S)[nH]c2ccccc21 | -8.8% | -0.6% | 12.6%[38.3 µM] | -5.0% | -4.9% | 0.8%[46.1 µM]
SMILES | Sfp PPTase inh | GCN5L2 inh | IMPase Li inh | Epigenetic reg | JMJD2E inh | NPSR antag
Cc1cc(=O)[nH]c(NN=C2CCC(C(C)(C)C)CC2)n1 (stereo unspecified) | 50.1µM* | -6.4% | -4.7% | -0.2% | -13.8% | 6.8%
Cc1ccc(Cn2ccc(NC(=O)c3noc4c3CCc3ccccc3-4)n2)cc1 | 15.8µM* | -11.7% | 25.3%[38.3 µM] | -2.7% | 175.2% | -11.8%[46.1 µM]
Cc1ccc2oc(-c3cccc(NC(=S)NC(=O)/C=C/c4ccco4)c3)nc2c1 | -25.0% | -9.7% | -1.6%[38.3 µM] | 4.7% | ? | 2.51µM*
O=C(NCCSCc1c(F)cccc1Cl)C1CCN(S(=O)(=O)Cc2ccccc2)CC1 | . | -1.6% | . | 1.0% | . | .
O=C(CCN1CCCCC1)Nn1c(=S)[nH]c2ccccc2c1=O | 50.1µM* | 0.6% | -2.9%[38.3 µM] | 1.0% | -4.1% | -0.7%[46.1 µM]
Cc1nc2ccc(C(=O)N/N=C/c3cc([N+](=O)[O-])ccc3O)cc2[nH]1 | -12.9% | -20.4% | 1.3% | -1.5% | 35.5µM* | -7.3%
CCOC(=O)c1c(-c2ccc(C)o2)csc1NC(=S)NC(=O)N(C)C | 56.2µM* | -9.1% | 7.0%[38.3 µM] | 0.0% | -6.9% | -21.1%[46.1 µM]
O=C(NCCc1ccccc1)c1ccc2c(c1)N(Cc1ccc(Cl)cc1)C(=O)CS2 | . | -5.6% | . | -4.4% | . | .
C[C@H]1CC[C@@H]2N(C1)C[C@H]1[C@@H]3C[C@H]4[C@@H](C/C(=N\O)[C@H]5C[C@@H](O)CC[C@@]54C)[C@@H]3CC[C@H]1[C@]2(C)O | -0.9% | . | 24.2% | -0.1% | ? | .
NC1=NN=C(c2ccc3c(c2)OCCO3)CS1 | 79.4µM* | -4.5% | -3.4% | 4.3% | 2.2% | 15.5%
Cc1cc(C)c(NC(=S)N(CCN(C)C)Cc2cccs2)c(C)c1 | -14.9% | 0.1% | 2.5% | 1.3% | -21.3% | -4.8%
CCc1ccc(NC(=S)Nc2cccc3cnccc23)cc1 | 22.4µM* | -23.7% | 0.7% | 3.4% | ? | -0.6%
O=C(Cc1nc2ccccc2[nH]1)c1ccc(Cl)cc1 | 15.8% | -3.8% | . | . | . | .
CN1C(=O)C(Cl)(Cl)C(=O)c2ccccc21 | 2.51µM* | -10.3% | 7.8% | ? | ? | 15.5%
CC(C)(C)c1ccc(OCCSc2nc(-c3cccs3)nc3cc(=O)[nH]n23)cc1 | . | -27.4% | . | -2.4% | . | .
CC(C)NC(=O)/C(C#N)=C/c1ccc(N(C)C)o1 | -15.0% | 0.3% | . | -0.8% | -9.5% | 12.6µM*
CN1CCN(CCC(=O)N/N=C/c2ccccc2F)CC1 | 5.9% | -13.5% | . | 0.5% | 5.5% | 10.2%
Cc1ccn2cc(-c3ccc(O)c(O)c3)nc2c1 | 50.1µM* | -1.3% | . | . | . | .
